The source of these data is PubChem BioAssay (Tox21).

Unmarked numbers belong to inactive results. Records with an inconclusive call do not appear. Where a call stands in place of a potency, no number is given. Activity calls are given as the source filed them. Unless noted, calls come from the whole dose curve; as a rule, active = well fitted cell-killing curve with a large enough effect in the repeat runs; inconclusive = weak or mixed curves, or effect the other way; inactive = flat fitted curve, though single readings scatter.

In the first assay the target is Thyrotropin-releasing hormone receptor (Homo sapiens) (UniProt P34981). Description: qHTS assay to identify small molecule agonists of the thyrotropin-releasing hormone receptor (TRHR) signaling pathway (AID 1346891; calls by dose curve). Conditions: TRHR-HEK293 calcium fluorescence, agonist mode; series mostly up to 57.6 µM; activation: at the top concentration. The essentials: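 Screening of agonists relied on calcium signalling in HEK293 cells expressing human TRHR: dye loading 2 h at 37 °C preceded compound addition and a 3-min fluorescence time course.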
Thyrotropin-releasing hormone receptor (Homo sapiens), sequence (P34981 whole entry, looked up): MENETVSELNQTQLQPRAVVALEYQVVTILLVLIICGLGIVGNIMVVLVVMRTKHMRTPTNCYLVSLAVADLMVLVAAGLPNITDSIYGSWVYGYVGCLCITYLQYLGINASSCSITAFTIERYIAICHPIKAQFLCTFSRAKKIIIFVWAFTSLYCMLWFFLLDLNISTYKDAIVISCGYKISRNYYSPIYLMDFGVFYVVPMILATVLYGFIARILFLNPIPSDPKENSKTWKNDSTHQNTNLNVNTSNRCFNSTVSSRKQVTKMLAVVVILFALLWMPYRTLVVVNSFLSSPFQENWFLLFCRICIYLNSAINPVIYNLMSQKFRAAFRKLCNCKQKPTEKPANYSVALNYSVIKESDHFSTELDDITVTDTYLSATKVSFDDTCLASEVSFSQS
Turning to `CNCC(O)c1ccc(O)cc1` (configuration not stated), the outcome was inactive.

As for `Oc1c(Br)cc(Br)cc1Br`, the result was inactive.

Regarding `COC(C)(C)CCCC(C)C/C=C/C(C)=C/C(=O)OC(C)C` (configuration not stated), the result was inactive.

Take `C[C@H]1C(=O)O[C@@H]2CCN3CC=C(COC(=O)[C@](C)(O)[C@]1(C)O)[C@H]23`: the result was inactive.

Take `Oc1ccc(Cl)cc1`: the outcome was inactive.

For `Cc1cccc(N)c1`, the result was inactive.

In the case of `COP(=S)(OC)SCN1C(=O)c2ccccc2C1=O`, the result was inactive.

`O=[N+]([O-])c1cc([As](=O)(O)O)ccc1O`: the result was inactive.

Tested on in a further assay: not listed separately
Description: Human pregnane X receptor (PXR) small molecule agonists, qHTS cell viability counter screen (AID 1346977). Note: nearly all actives have a fitted effect of over 50% in size. The following applies: PXR-Luc HepG2 viability, CellTiter-Fluor, 24 h; series mostly up to 92.4 µM; activity change, negative = cytotoxicity: at the top concentration. The method in brief:
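Tox21 qHTS format; PXR-Luc HepG2, 2,000/well, charcoal-stripped FBS 5%. Cpd exposure 24hr. Read: CellTiter-Fluor fluorescence, multiplexed with luciferase.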
A general note: In qHTS, concentration-response curves come from the screen itself.
Regarding `Clc1cnc(Oc2ccc(Oc3ncc(Cl)cc3Cl)cc2)c(Cl)c1`, the Potency result is “inactive”.

Consider `CCSC(=O)N1CCCCCC1`, for which the Potency result was “inactive”.

On to `CNCC(O)c1ccc(O)cc1` (configuration not stated), for which the Potency result is “inactive”.

For the compound `CNC(=O)O/N=C(\SC)C(=O)N(C)C`, the Potency result is “inactive”.

Take `C=CCN=C=S`: the Potency result is “inactive”.

`Oc1c(Br)cc(Br)cc1Br`: the Potency entry was “inactive”.

In the case of `CC(=O)C1CCOC1=O` (configuration not stated), the Potency result is “inactive”.

With `Nc1cccc(Cl)c1`, the Potency result is “inactive”.

`C/C=C/c1ccc2c(c1)OCO2`: the Potency entry is “inactive”.

With `Nc1ncc([N+](=O)[O-])s1`, the “activity change, negative = cytotoxicity” value was -0.808%.

Take `COC(C)(C)CCCC(C)C/C=C/C(C)=C/C(=O)OC(C)C` (configuration not stated): the Potency result was “inactive”.

For `OCC(O)CCl` (configuration not stated), the Potency result was “inactive”.

Turning to `CN(C)NC(=O)CCC(=O)O`, the Potency result was “inactive”.

Take `Cc1ccccc1N`: the Potency entry was “inactive”.

With `Cc1cc(Cl)ccc1OC(C)C(=O)O` (configuration not stated), the Potency entry was “inactive”.

As for `C[C@]12CC[C@H](O)CC1=CC[C@@H]1[C@@H]2CC[C@]2(C)C(=O)CC[C@@H]12`, the Potency entry was “inactive”.

Consider `CN1C(=O)CCS(=O)(=O)C1c1ccc(Cl)cc1` (configuration not stated), for which the Potency entry is “inactive”.

On to `COC(=O)Nc1cccc(OC(=O)Nc2cccc(C)c2)c1`, for which the Potency entry was “inactive”.

Consider `C[C@H]1C(=O)O[C@@H]2CCN3CC=C(COC(=O)[C@](C)(O)[C@]1(C)O)[C@H]23`, for which the Potency entry is “inactive”.
